Source: PubChem BioAssay (several laboratories)
Shown are actives, neighbours in structure and some others; about 3.9% of the full set was active somewhere.
Autofluor counter = counter-screen for toxin protease inhibitors: compound fluorescence | compound autofluorescence counterscreen, microsphere flow cytometry; active compounds read high | AID 624483 | fluorescence intensity (concentration not given with the values) | 3.1% of 360,000 active; in the data active = fluorescence intensity above about 16000; inconclusive = no clear call, values can overlap the other calls
Anthrax LF inh2 = blocks Bacillus anthracis lethal factor protease; P15917; multiplex microsphere protease cleavage assay, LF; inhibition, % at 10 µM; 0.12% of 360,000 active; also: plate controls were buffer without enzyme for full effect and enzyme alone for no effect
CCHF vOTU inh = CCHFV vOTU protease inhibition; Pep-AMC fluorescence; inhibition, % at 11.5 µM; 0.55% of 370,000 active; AID 651958; in the data active = inhibition above about 30%; also: 0% = vehicle wells with enzyme and 100% = no enzyme wells
BoNT F protease = blocks Botulinum neurotoxin F light chain protease; Multiplex microsphere protease cleavage assay, flow cytometry; inhibition, % at 10 µM; 0.22% of 360,000 active; AID 588497; in the data active = inhibition above about 35%, passing the limit was not always enough; inconclusive = no clear call, values can overlap the other calls; also: plate controls were buffer without enzyme for full effect and enzyme alone for no effect
BoNT-A LC inh2 = blocks Botulinum neurotoxin A light chain protease | multiplex microsphere protease substrate cleavage, flow cytometry | inhibition, % at 10 µM | 0.17% of 360,000 active | AID 588499; also: plate controls were buffer without enzyme for full effect and enzyme alone for no effect
3CLpro inhibitor = SARS-CoV 3CLpro protease inhibition; P0C6X7; recombinant SARS-CoV 3CLpro, quenched FRET peptide cleavage; inhibition, % at 6 µM; 0.14% of 290,000 active; AID 1706; in the data active = inhibition above about 12%
* marks the source's active call; other numbers are inactive results; ? = inconclusive; . = no result shown. Rule as the data show it, unless noted: active = inhibition above about 30%; inconclusive = no clear call, values can overlap the other calls; inactive = below that.

SMILES	Autofluor counter	Anthrax LF inh2	CCHF vOTU inh	BoNT F protease	BoNT-A LC inh2	3CLpro inhibitor
CC(C)C(C)NC(=O)COc1ncnc2sccc12 (stereo not given)	4021	-1	-14	-2	0	0
Cc1nn(CC(=O)NC(=O)NC2CCCC(C)C2C)c(=O)c(C#N)c1C (stereo not given)	6168	10	11	20	1	.
COCCSc1ccccc1C(=O)Nc1nnc(COC)s1	23162*	1	1	1	0	4
Cc1cccc(NC(=O)c2ccc([N+](=O)[O-])s2)n1	4064	-1	16	8	2	3
N#Cc1cccc(S(=O)(=O)NCC(=O)OCC(=O)c2ccc[nH]2)c1	5533	0	11	-3	-1	3
O=C(CNC(=O)c1ccco1)Nc1ccc(S(=O)(=O)N2CCCC2)cc1	21490*	1	-6	-9	-6	-1
O=C(Oc1coc(CSc2nnc(NC(=O)C3CC3)s2)cc1=O)c1c(F)cccc1F	3946	-5	-14	-4	48*	-1
Cc1ccc(Cc2nnc3n(-c4ccccc4)nc(C(=O)c4ccccc4)n3c2=O)cc1	21560*	-1	1	-5	-3	4
CCOc1ccc(S(=O)(=O)Nc2ccccc2C(=O)Nc2ccccc2N2CCOCC2)cc1	10906	1	-6	-4	-1	3
COC(=O)c1cc(OC)c(OC)cc1NC(=O)Cn1nnc(-c2ccccc2Cl)n1	24177*	-2	17	-5	-2	5
Cc1nc2ccc(C(=O)N(C)Cc3ccco3)cn2c1N(C)C(=O)CCc1ccccc1	3882	-8	11	-2	-1	.
CC(C)CN1C(=O)[C@]2(CC(=O)N(C)C2c2ccccc2)c2cc(-n3cc(-c4ccccc4)nn3)ccc21 (stereo not given in full)	.	.	14	.	.	.
C(=N\Nc1nc2ccccc2[nH]1)/c1ccccc1	3861	-3	0	-11	0	1
CC(C)Nc1nnc(SCC(=O)N2CCN(C(=O)c3ccco3)CC2)s1	?	?	3	-6	0	.
CCOC(=O)c1oc2ccccc2c1NC(=O)c1cccc(OC)c1OC	18642*	-2	-4	1	2	6
CCCCn1c(SCC(=O)Nc2cc(C)on2)nc2ccsc2c1=O	11106	-8	-8	5	0	-4
Cc1cc2c(cc1C)N(C(=O)CCl)CCN2C(=O)CCl	4091	-3	-12	-10	0	.
COc1ccc(-c2noc(C3CCCN(S(=O)(=O)c4cccc(Cl)c4)C3)n2)cc1OC (stereo not given)	23625*	-4	.	-2	0	-1
COc1ccccc1-n1c(C)nnc1SCC(=O)Nc1cc(C)cc(C)c1	23628*	-2	-5	0	0	4
CN(C)CCNC(=O)c1ccccc1	20030*	-18	-2	4	2	-1
COc1cc(C(=O)OCC(=O)Nc2ccc(F)cc2F)cc(OC)c1OC	20961*	-10	-9	-4	?	1
CCCCOC(=O)C1=C(C)Nc2ncnn2C1c1cccc(OC)c1 (stereo not given)	23328*	2	0	3	0	-1
COc1ccc(C2C3=C(CC(C)(C)CC3=O)Oc3ncn(Cc4ccco4)c(=N)c32)cc1 (stereo not given)	8601	4	-1	36*	26	-2
Fc1ccc(C[n+]2csc3ccccc32)cc1	22598*	-2	-11	-2	?	6
Cc1ccc(CC(=O)Nc2ccc(Cl)cn2)cc1	3729	-2	3	0	-1	8
SMILES	Autofluor counter	Anthrax LF inh2	CCHF vOTU inh	BoNT F protease	BoNT-A LC inh2	3CLpro inhibitor
CSc1ccccc1-n1nnnc1SCc1ccccc1	23954*	-5	12	-7	?	-4
COc1ccc(Cl)cc1N(CC(=O)Nc1ccccc1SC)S(C)(=O)=O	19767*	2	19	0	?	4
S=c1[nH]c2cc(Cl)c3cccnc3c2o1	3653	-6	5	-15	-5	5
Clc1cccc(OCCCCCN2CCOCC2)c1	3496	6	-8	0	1	3
CC(C)c1ccc2oc(-c3ccc(N)cc3)nc2c1	21916*	-2	-73	-8	-7	4
C=CCOC(=O)C1CC=CCC1C(=O)Oc1ccc(F)cc1F (stereo not given)	24043*	-3	1	-3	?	1
CCN(Cc1ccccc1)C(=O)CCS(=O)(=O)c1ccc2c(c1)n(C)c(=O)c(=O)n2C	4205	3	-2	-5	-1	-5
O=c1[nH]c(=O)n(Cc2ccc(F)cc2)c(O)c1C=NCCCn1ccnc1	20628*	-6	11	0	-1	4
